Hits are enriched below; roughly 2.4% of the tested compounds scored in any of these assays.
p53ts 32C kill – p53ts cell cytotoxicity, permissive temperature | H1299-p53A138V at 32C, ATP luminescence viability, 24 h | Potency, µM (highest dose often 46.1 µM), for the others: at the highest dose activity change, negative = cytotoxicity, usual class: cytotoxic | actives 0.93% (n = 130,000) | AID 924;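 further: 0% = DMSO and -100% = full killing by reference compound; nearly all actives have a fitted effect of over 55% in size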
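H1299-p53 A138V cells (temperature-sensitive p53) exposed 24 h to up to 46 uM compound at 32C, where p53 is wild-type in conformation. Viability read as ATP luminescence and normalised to DMSO and 100 uM tamoxifen. AC50 fitted with the Hill equation.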
Imprint erasure – genomic imprint erasure induction | mouse ES Peg3-LacZ reporter, beta-gal luminescence, 40 h | actives 0.02% (n = 110,000) | Potency, µM (titrated, usually from 60.7 µM), for the others: at the highest dose activity change, positive = activation, usual class: activators
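Gelatin-coated wells received 300 freshly trypsinized female ES cells with a Peg3LacZ-Neo reporter on the maternal allele, then incubated 40 hours at 37C. BetaGlo was added for 5 minutes at room temperature before a single luminescence read.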
IkB sig inh – suppresses IkB signaling in ABC-DLBCL reporter cells. ABC-DLBCL IkBa-CBG/CBR dual luciferase ratio, 4 h; response scale: scaled: untreated 0%, proteasome inhibitor 100%. Potency, µM (highest dose often 57.1 µM), for inactives: top-dose IkBa stabilization activation. actives 0.04% (n = 110,000). AID 445; active means well fitted curve in the direction sought with a large enough effect in the signal ratio, not every such curve was filed as active; inconclusive means small, poorly fitted or top-dose-only effect, or a change in a side signal; the % refers to the signal ratio;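 further: the direction sought is a rising ratio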
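Luminescence ratio of IκBα-fused green versus native red beetle luciferase in OCI-Ly3 cells, 4 h post-doxycycline with compound; red signal alone, scaled from basal (0%) to zero light (-100%), flagged nonspecific or cytotoxic effects.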
FLuc inh – inhibitors of firefly luciferase; P08659; purified firefly luciferase, luminescence, 8 min; Potency, µM (titrated, usually from 57.1 µM), inactives show at the highest dose activity change, negative = inhibition, actives largely listed as inhibitors; actives 2.2% (n = 72,000); AID 411; further: on the % scale 0 is the no-effect control and ±100 the full control effect; nearly all actives have a fitted effect of over 40% in size
Target sequence (P08659 whole entry, looked up): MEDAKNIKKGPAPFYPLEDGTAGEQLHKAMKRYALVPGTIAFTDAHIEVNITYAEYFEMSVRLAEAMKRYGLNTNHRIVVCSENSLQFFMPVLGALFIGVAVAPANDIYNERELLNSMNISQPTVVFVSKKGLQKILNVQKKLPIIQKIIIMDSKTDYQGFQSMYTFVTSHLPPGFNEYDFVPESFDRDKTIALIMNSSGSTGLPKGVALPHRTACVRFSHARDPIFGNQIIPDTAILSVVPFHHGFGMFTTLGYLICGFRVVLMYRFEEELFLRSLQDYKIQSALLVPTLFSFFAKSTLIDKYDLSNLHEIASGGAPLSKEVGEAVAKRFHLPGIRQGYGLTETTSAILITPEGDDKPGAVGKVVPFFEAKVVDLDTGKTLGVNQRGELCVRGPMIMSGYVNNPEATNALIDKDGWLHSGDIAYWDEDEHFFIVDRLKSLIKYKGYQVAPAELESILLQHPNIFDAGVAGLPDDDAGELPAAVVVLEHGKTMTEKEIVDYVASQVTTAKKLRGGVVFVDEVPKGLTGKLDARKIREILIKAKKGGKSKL
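Here, luciferase activity is measured as luminescence following an 8 min room-temperature reaction at 10 uM ATP, pH 7.2. Every library sample is titrated.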
p53ts 39C kill – p53ts cell cytotoxicity, nonpermissive temperature. H1299-p53A138V viability at 39C, ATP luminescence, 24 h. Potency, µM (series often up to 46.1 µM), for inactives: at the top dose activity change, negative = cell killing, usual class: cytotoxic. actives 1.5% (n = 130,000); further: on the % scale 0 is the no-effect control and ±100 the full control effect; nearly all actives have a fitted effect of over 55% in size
The depositor's hits bear a star; ? = inconclusive; · = no result given; [ ] = another dose, or the depositor's remark. Unless noted, the call rests on the fitted dose curve; in most records, active means well fitted curve in the direction sought with a large enough effect; inconclusive means small, poorly fitted or top-dose-only effect, or another doubt; inactive means no such curve, though single readings can be large; an effect the other way counts as inactive or inconclusive. Potency means the concentration at half of the fitted maximal effect.

SMILES	p53ts 32C kill	Imprint erasure	IkB sig inh	FLuc inh	p53ts 39C kill
O=C(/C=C/c1ccc(O)cc1)c1cccs1	31.6µM*	-91.9%	·	·	?
O=[N+]([O-])c1cccc(/C=N\Nc2ccc3ccccc3n2)c1O	2.51µM*	-53.3%[10.9 µM]	?	3.16µM*	3.98µM*
O=C(c1ccccc1)n1c(=S)nc2ccccn21	·	·	·	1.26µM*	·
Cc1cc2n(n1)C(c1ccc(N(C)C)cc1)Nc1ccccc1-2 (stereo not given)	?	-17.0%	1.5%	25.1µM*	?
CCOc1ccc(NC(C)=O)cc1	-18.5%[1.84 µM]	-8.3%	-1.1%	6.3%[25.5 µM]	-9.8%
O=C(Nc1ccc(C(=O)N2CCN(c3ccc(F)cc3)CC2)cc1)c1nsc2ccccc12	15.9%	5.9%[10.9 µM]	?	·	-15.3%
Cc1ccnc(NC(=O)/C=C/c2cccs2)c1	·	·	·	·	7.08µM*
COc1cccc(C(=O)Nc2nc3c(s2)CCCC3)c1	10µM*	-50.5%[10.9 µM]	?	·	12.6µM*
COc1ccc2cc(CNc3ccc(OC)c(OC)c3)c(=O)n(CC(=O)Nc3ccc(C)cc3)c2c1	4.5%	15.4%[10.9 µM]	0.8%	·	-21.0%
Cc1ccc2nc(-c3ccc(NC(=O)c4ccc(N)cc4)c(S(=O)(=O)O)c3)sc2c1	-9.2%[9.22 µM]	-4.0%[10.9 µM]	-1.6%[11.4 µM]	-29.1%[11.4 µM]	-24.3%[9.22 µM]
COc1ccccc1C(=O)Nc1ccccn1	10µM*	-78.6%	11.6%	15.8µM*	10µM*
CCN1CCN(c2cc(C)c3cc(NC(=O)/C=C/c4ccc(C)cc4)ccc3n2)CC1	?	-6.1%[10.9 µM]	?	·	3.16µM*
CC1CCCCN1CCNC(=O)c1ccc(Cn2c(SCc3ccccc3)nc3cccnc32)cc1 (stereo not given)	10µM*	-14.2%[10.9 µM]	?	·	10µM*
Cc1nc2c(-c3ccccc3)c(C)nn2c(N)c1-c1ccccc1	11.2µM*	·	·	·	?
O=C(Nc1ccc2c(c1)OCO2)c1ccc(CN2CCOCC2)cc1	12.6µM*	-20.8%	-1.3%	?	?
CCOc1ccc(NC(=O)c2ccccc2CO)cc1	?	-62.9%	?	?	?
Cc1ccc(-c2c(C(=O)N3CCN(c4cccc(C)c4)C(C)C3)oc(=O)c3ccccc23)cc1 (stereo not given)	16.5%	-9.2%[10.9 µM]	?	·	-2.2%
COC(=O)c1ccc(OCC2c3cc(OC)c(OC)cc3CCN2C(=O)c2cccc(C)c2)cc1 (stereo not given)	10.0%	-12.5%[10.9 µM]	?	·	-8.0%
NC(=[SH+])N=N/C=C1/C=CC=CN1.O=S(=O)(O)O.[Fe]	·	5.8%[10.9 µM]	·	·	·
COc1ccc(NC(=O)CCS(=O)(=O)c2nc(-c3ccc4c(c3)OCO4)cc(C(F)(F)F)n2)cc1OC	?	-1.8%[10.9 µM]	?	·	32.6%
Cc1cc(C(=O)Nc2nc3c(s2)CCCC3)no1	?	-79.4%	?	25.1µM*	?
Cc1ccc(C)c(Cn2c3ccccc3c3cnn(CC(=O)NC4CCC(C)CC4)c(=O)c32)c1 (stereo not given)	-13.0%	16.7%[10.9 µM]	?	·	?
O=C(/C=C\c1ccc(O)c(O)c1)OCCc1ccccc1	?	·	32.2%	-6.3%	?
CCCCN1C(C(=O)c2ccccc2)=C(OC(=O)CC)c2ccccc2S1(=O)=O	-21.4%	-24.3%[10.9 µM]	?	·	15.8µM*
CCOC(=O)Cc1c(C)nc2c(-c3ccccc3)c(C)nn2c1C	7.8%	·	·	·	8.7%
SMILES	p53ts 32C kill	Imprint erasure	IkB sig inh	FLuc inh	p53ts 39C kill
CCCOc1ccccc1C(=O)Nc1nc2c(s1)CCCC2	-22.0%	-16.0%[10.9 µM]	?	·	5.0%
COc1ccccc1N1CCN(C(CNC(=O)C(=O)NCCc2ccccc2)c2cccnc2)CC1 (stereo not given)	17.2%	-10.1%[10.9 µM]	0.9%	·	-12.7%
CCOC(=O)c1c(-c2ccccc2)oc2ccc(NS(=O)(=O)c3cc(C)c(C)cc3C)cc12	19.3%	-14.7%[10.9 µM]	?	·	-3.8%
O=C(Nc1nc(=O)c2ccccc2s1)c1ccccc1	·	·	·	-19.9%[25.5 µM]	·
CCCn1nc(NS(=O)(=O)c2ccccc2)c2cc3ccccc3nc21	-2.1%	-26.8%	?	2.4%	3.4%
CCc1ccccc1NC(=O)Cn1cc2c(n1)CCC(C)C2 (stereo not given)	-0.3%	18.3%[10.9 µM]	-1.2%	·	8.4%
COc1cc(NC(=O)c2cc3cc4ccc(C)cc4nc3o2)cc(OC)c1OC	-8.0%	12.5%[10.9 µM]	0.8%	·	7.0%
COc1cc(CNCCSc2nnnn2C)ccc1OCc1ccccc1C	-11.2%	-16.3%[10.9 µM]	-1.7%	·	-7.2%
CCOc1ccccc1NC(=O)Nc1ccc2nc(N3CCN(C)CC3)cc(C)c2c1	?	-7.8%[10.9 µM]	-2.6%	·	10µM*
Cc1cc(C)cc(NC(=O)CCN2C(=O)c3ccccc3Sc3ncccc32)c1	0.4%	-17.7%[10.9 µM]	-0.1%	·	-3.1%
CCc1ccc(C(=O)CSc2nc(-c3ccccc3)nc3c2CCCC3)cc1	8.3%	-15.4%[10.9 µM]	?	·	8.3%
CCOc1cccc(C2Oc3nc(SC)nnc3-c3ccccc3N2C(C)=O)c1OC (stereo not given)	5.0%	-3.0%[10.9 µM]	-2.4%	·	-4.5%
COc1cccc(NC(=O)C(C)n2c(=O)cc(C(F)(F)F)c3c(C)nn(C)c32)c1 (stereo not given)	0.6%	9.2%[10.9 µM]	?	·	-0.5%
COc1cccc(CNC(=O)c2ccc(CSc3nc4ccncc4n3Cc3cccc(C)c3)cc2)c1	1.7%	-14.9%[10.9 µM]	?	·	-14.2%
COc1ccc(-c2cc(C)no2)cc1S(=O)(=O)Nc1c(C)cc(C)cc1C	22.9%	-8.0%[10.9 µM]	1.7%	·	1.8%
Cc1ccccc1OCCCn1c(CCNC(=O)C2CCCCC2)nc2ccccc21	-11.5%	-9.2%[10.9 µM]	?	·	15.8µM*
COc1ccc(CCNC(=O)Cn2c(=O)c3cccn3c3ccccc32)cc1OC	-21.3%	-3.3%[10.9 µM]	?	·	15.8µM*
CC1CCN(C(=O)COC(=O)c2n[nH]c3ccccc23)CC1	?	-42.2%	7.9%	?	10µM*
CN(C(=O)c1cccc(N2C(=O)C3CC=CCC3C2=O)c1)C1CCCCC1 (stereo not given)	-8.7%	?	-0.2%	0.2%	6.5%
COc1cc(C2c3c(-c4ccccc4O)n[nH]c3C(=O)N2Cc2ccco2)ccc1OCC(C)C (stereo not given)	?	-7.3%[10.9 µM]	?	·	20µM*
Oc1ccc(OCc2ccccc2)cc1	-10.7%[20.6 µM]	-49.6%[16.8 µM]	-9.5%[25.6 µM]	-2.0%[25.5 µM]	-17.6%[20.6 µM]
Cc1ccccc1Nc1nc(CSc2nnc(-c3ccoc3C)n2C)cs1	-7.5%	-11.7%	2.3%	25.1µM*	-8.8%
COC(=O)c1ccc2c(=O)n(CCc3ccc(S(N)(=O)=O)cc3)c(SCC(=O)C(C)(C)C)nc2c1	-7.7%	-18.2%[10.9 µM]	1.1%	·	-1.1%
Cc1cccc(NC(=O)c2sc3nc4c(cc3c2N)CCCCCC4)c1C	-5.8%	-18.8%[10.9 µM]	2.51µM*	·	-16.3%
O=C(Nc1ccc2oc(-c3cc(Br)ccc3Cl)nc2c1)c1cc2ccccc2o1	?	-1.9%[10.9 µM]	-0.9%	·	5.01µM*
SMILES	p53ts 32C kill	Imprint erasure	IkB sig inh	FLuc inh	p53ts 39C kill
OCc1nc2ccccc2n1CCCOc1ccc(Br)cc1	-27.7%	-15.5%	-5.4%	12.6µM*	?
CN(C(=O)c1cccc(Nc2ccc(-c3ccc4c(c3)OCCO4)nn2)c1)C1CCCCC1	12.6µM*	·	·	·	11.2µM*
Cc1cc(N2CCOCC2)nc2ccc(NC(=O)CCC(=O)N3CCCC(C)C3)cc12 (stereo not given)	-12.3%	22.3%	-1.1%	25.1µM*	-13.3%
COc1ccc(-c2nc(-c3ccccc3OC)no2)cc1OC	-22.4%	-32.5%	?	15.8µM*	-23.2%
Cc1nc(-c2ccc(F)cc2)sc1CCNC(=O)c1ccco1	-5.3%	9.1%[10.9 µM]	0.1%	·	14.0%
CCCOC(=O)Nc1nc2ccccc2o1	10µM*	·	?	-22.4%	?
COCCCn1cnc2oc3nc4ccccc4nc3c2c1=O	-20.8%	-56.7%	-0.7%	25.1µM*	-17.3%

Bioassay records deposited in PubChem BioAssay by National Center for Advancing Translational Sciences (NCATS).
